For seven molecules, growth results are on record in PubChem BioAssay (NCI).

Some test systems named below: DU-145 prostate; K-562 leukemia; MALME-3M melanoma; MDA-MB-231 breast; RXF 393 renal; SF-268 CNS; SF-295 CNS; SF-539 CNS; UACC-257 melanoma; M14 melanoma; HCT-15 colon; HT29 colon; SNB-75 CNS; SNB-19 CNS; U251 CNS; PC-3 prostate; SK-MEL-5 melanoma; UACC-62 melanoma; SK-MEL-28 melanoma.
What all share (assay): NCI-60 one-dose screen, 48 h (100 = growth as untreated, 0 = no growth, -100 = all killed)
Conditions in all cases: 10 µM unless noted

The panel holds about 83,000 compounds, 20% with a hit somewhere; the sample as a whole holds those more often.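 48-hour exposure, single concentration, 96-well plates; percent growth endpoint where 0 means no net growth. Active: below 10.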 Unmarked numbers belong to inactive results. Calls of active or inactive are those of the source.

For `COc1cc(C2CC(c3cc(OC)c(OC)c(OC)c3)=Nc3c(N)nc(N)nc3N2)ccc1Oc1nc(NCCO)nc(N2CCOCC2)n1` (stereo not drawn), the growth in the experiment with DU-145 prostate is 114%; in the experiment on K-562 leukemia, 91.1%; in the experiment with MALME-3M melanoma, 98.5%; in the experiment on MDA-MB-231 breast, 102%; in the experiment with RXF 393 renal, 105%; with SF-268 CNS it was 93.8%. Also, the growth in the experiment on SF-295 CNS is 101%; in the experiment on SF-539 CNS, 97.5%; in the experiment with UACC-257 melanoma, 105%; in the experiment with M14 melanoma, 102%; with HCT-15 colon, 102%; in the experiment with HT29 colon, 107%. In addition, the growth with SNB-75 CNS was 88.7%; in the experiment with SNB-19 CNS it was 94.9%; in the experiment with U251 CNS, 101%; in the experiment on PC-3 prostate, 100%; in the experiment on SK-MEL-5 melanoma, 99%; with UACC-62 melanoma, 102%. The growth with SK-MEL-28 melanoma is 108%.
On to `CC(=O)Nc1ccc(-c2nc3cc(-c4ccc(O)cc4)ccc3n2C)cc1`, for which the growth in the experiment on DU-145 prostate is 54.9%; with K-562 leukemia, 15.5%; with MALME-3M melanoma, 68.4%; in the experiment on MDA-MB-231 breast it was 53.4%; in the experiment on RXF 393 renal, 66.7%; with SF-268 CNS it was 68.1%. Moreover, the growth was 47.1% in the experiment with SF-295 CNS; 49.2% in the experiment on SF-539 CNS; 80.8% with UACC-257 melanoma; 63.9% in the experiment with M14 melanoma; 36.8% with HCT-15 colon; 53.6% in the experiment on HT29 colon. In addition, the growth in the experiment on SNB-75 CNS is 44.1%; in the experiment on SNB-19 CNS, 68.8%; in the experiment on U251 CNS it was 59.9%; in the experiment on PC-3 prostate, 74.6%; in the experiment on SK-MEL-5 melanoma, 78.3%; with UACC-62 melanoma, 51.4%. Moreover, the growth in the experiment on SK-MEL-28 melanoma is 74.3%.
On to `COc1cc(C2CC(c3cc(OC)c(OC)c(OC)c3)=NN2C(C)=O)ccc1OCc1ccccc1` (stereo not drawn), for which the growth in the experiment with DU-145 prostate was 40.4%; in the experiment on K-562 leukemia it was 18.6%; with MALME-3M melanoma, 43.1%; in the experiment on MDA-MB-231 breast, 64%; with RXF 393 renal it was 31.4%; with SF-268 CNS, 47.8%. In addition, the growth was 24.6% in the experiment on SF-295 CNS; 51.7% in the experiment with SF-539 CNS; 48.8% in the experiment on UACC-257 melanoma; 36.9% in the experiment on M14 melanoma; 34.6% in the experiment with HCT-15 colon; 38% in the experiment on HT29 colon. Besides, the growth is 49.3% in the experiment with SNB-75 CNS; 52.2% in the experiment on SNB-19 CNS; 44.3% in the experiment with U251 CNS; 9.84% (active) in the experiment on PC-3 prostate; 9.77% (active) with SK-MEL-5 melanoma; 24% in the experiment with UACC-62 melanoma. The growth with SK-MEL-28 melanoma is 42.1%.
Turning to `Cc1ccc(C2CC(c3ccc(S(=O)(=O)NCCNc4nc(Nc5ccc(F)cc5)nc(N(C)C)n4)cc3)=Nc3c(N)nc(N)nc3N2)cc1` (stereo not drawn), the growth in the experiment with DU-145 prostate was 76%; with K-562 leukemia, 8.57% (active); in the experiment on MALME-3M melanoma, 54.3%; with MDA-MB-231 breast, 32.5%; in the experiment on RXF 393 renal, 27.2%; in the experiment with SF-268 CNS, 57.7%. The growth with SF-295 CNS was 48%; in the experiment with SF-539 CNS, -44% (active); in the experiment on UACC-257 melanoma it was 75.4%; with M14 melanoma it was 41.5%; with HCT-15 colon, 29.1%; with HT29 colon, -14.3% (active). The growth is 77.7% in the experiment with SNB-75 CNS; 60.4% in the experiment with SNB-19 CNS; 47.3% in the experiment on U251 CNS; 33.5% in the experiment with PC-3 prostate; 29.1% with SK-MEL-5 melanoma; 63.7% with UACC-62 melanoma. In addition, the growth in the experiment on SK-MEL-28 melanoma was 59.8%.
As to `COc1cccc(COc2ccc(NC(=O)Nc3ccc(Cl)c(C(F)(F)F)c3)cc2)c1`, the growth in the experiment on DU-145 prostate was 44.6%; in the experiment on K-562 leukemia, 27.1%; with MALME-3M melanoma, 1.5% (active); in the experiment with MDA-MB-231 breast, 52%; with RXF 393 renal, 51.7%; in the experiment with SF-268 CNS it was 71.1%. The growth is 19.7% in the experiment with SF-295 CNS; 49.6% with SF-539 CNS; 60.9% in the experiment with UACC-257 melanoma; 62.6% in the experiment on M14 melanoma; 11.8% in the experiment on HCT-15 colon; 43.5% in the experiment on HT29 colon. Moreover, the growth was 32.1% in the experiment with SNB-75 CNS; 24.6% in the experiment with SNB-19 CNS; 31.8% in the experiment with U251 CNS; 16.3% with PC-3 prostate; -77% (active) in the experiment with SK-MEL-5 melanoma; 38% in the experiment with UACC-62 melanoma. The growth in the experiment on SK-MEL-28 melanoma is 69.6%.
In the case of `O=C(COc1ccc(NC(=O)Nc2ccc(Cl)c(Cl)c2)cc1)N=Nc1c(O)[nH]c2ccc(Cl)cc12`, the growth in the experiment on DU-145 prostate was -31.3% (active); in the experiment with K-562 leukemia it was 4.71% (active); with MALME-3M melanoma, -76.6% (active); with MDA-MB-231 breast, -66.5% (active); in the experiment on RXF 393 renal it was -53% (active); in the experiment on SF-268 CNS it was -12.3% (active). Besides, the growth with SF-295 CNS was -61% (active); with SF-539 CNS, -90.2% (active); with UACC-257 melanoma, -72.2% (active); with M14 melanoma, -71.2% (active); in the experiment with HCT-15 colon, 30.6%; in the experiment with HT29 colon, -30.1% (active). In addition, the growth in the experiment with SNB-75 CNS is -37.6% (active); in the experiment with SNB-19 CNS, -13.8% (active); with U251 CNS, -84.5% (active); in the experiment on PC-3 prostate it was -2.39% (active); with SK-MEL-5 melanoma it was -83.8% (active); with UACC-62 melanoma, -33.1% (active). Moreover, the growth in the experiment on SK-MEL-28 melanoma is -81.4% (active).
Turning to `NS(=O)(=O)c1ccc(N=Nc2c(O)n(CC(=O)Nc3ccccc3Cl)c3ccccc23)cc1`, the growth with DU-145 prostate is 28.8%; with K-562 leukemia, 16.2%; with MALME-3M melanoma it was 16%; in the experiment with MDA-MB-231 breast, 15.4%; in the experiment with RXF 393 renal, 24.4%; in the experiment on SF-268 CNS, 77.4%. Besides, the growth is 15.1% with SF-295 CNS; -10% (active) in the experiment on SF-539 CNS; 53.2% with UACC-257 melanoma; 23.8% in the experiment on M14 melanoma; 25.1% in the experiment with HCT-15 colon; 7.23% (active) in the experiment with HT29 colon. The growth was 52.8% in the experiment with SNB-75 CNS; 36.9% with SNB-19 CNS; 6.28% (active) with U251 CNS; 26.1% in the experiment on PC-3 prostate; -1.56% (active) with SK-MEL-5 melanoma; 19.7% in the experiment on UACC-62 melanoma. Besides, the growth in the experiment with SK-MEL-28 melanoma is 21.2%.
